Results filed as inconclusive are left out. Where a call stands in place of a potency, no number is given. Active and inactive are the calls of the source. The call rests on the fitted dose curve; in most records, active means well fitted inhibition curve with a large enough effect; inconclusive means small, poorly fitted or top-dose-only effect; inactive means flat fitted curve, though single readings scatter.
Assays:
Assay in all cases: qHTS profiling for inhibitors of Plasmodium falciparum proliferation (AID 504749); further: nearly all actives have a fitted effect of over 60% in size
Conditions in all cases: P. falciparum in erythrocytes, SYBR Green DNA, 72 h; series mostly up to 28.7 µM
[1] = system: CP268
Procedure, shortened: (§1)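 P. falciparum-infected erythrocytes (0.3% parasitemia, 2.5% hematocrit) incubated with compound 72 h at 37 C, 5% CO2. Parasite DNA detected by SYBR Green after lysis, overnight at room temperature; normalised to 0.29 uM artemisinin and DMSO.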

[2] = system: CP269
Procedure, shortened: as §1

[3] = system: CP286
Procedure, shortened: as §1

[4] = system: CP297
Procedure, shortened: as §1

[5] = system: CP305
Procedure, shortened: as §1

[6] = system: CP315
Procedure, shortened: as §1

[7] = system: CP325
Procedure, shortened: as §1

[8] = system: CP335
Procedure, shortened: as §1

[9] = system: CP291
Procedure, shortened: as §1

[10] = system: CP329
Procedure, shortened: as §1
Potency means the concentration at half of the fitted maximal effect.

Row | Structure (SMILES) | Potency [1] | Potency [2] | Potency [3] | Potency [4] | Potency [5] | Potency [6] | Potency [7] | Potency [8] | Potency [9] | Potency [10]
1 | NC(=O)N1c2ccccc2CC(=O)c2ccccc21 | inactive | inactive | inactive | inactive | inactive | inactive | inactive | inactive |  | 
2 | CC(N)C12CC3CC(CC(C3)C1)C2 (stereo not drawn) |  | inactive |  | 7.57 µM (active) |  | inactive |  |  |  | 
3 | CNCC[C@H](Oc1cccc2ccccc12)c1cccs1 |  |  | 12.6 µM (active) |  | inactive | inactive | inactive |  | inactive | inactive
4 | COc1ccc(C(=O)CC(=O)c2ccc(C(C)(C)C)cc2)cc1 | inactive | inactive |  | inactive | inactive | inactive | inactive | inactive | inactive | inactive
5 | CCCc1nc(C)c2c(=O)[nH]c(-c3cc(S(=O)(=O)N4CCN(CC)CC4)ccc3OCC)nn12 | inactive | inactive |  |  | inactive | inactive | inactive | inactive | inactive | inactive
6 | COC(=O)Nc1nc2ccc(C(=O)c3ccccc3)cc2[nH]1 | inactive |  | inactive | inactive |  | inactive |  | inactive |  | inactive
7 | CCC(C)(C)c1ccc(CC(C)CN2C[C@@H](C)O[C@@H](C)C2)cc1 (stereo partly drawn) | inactive | inactive |  | inactive | inactive | inactive | inactive | inactive | inactive | inactive
8 | COc1cccc(N(C)C(=S)Oc2ccc3c(c2)CCCC3)n1 |  | inactive |  |  | inactive | inactive | inactive |  |  | inactive
9 | C[C@@H](NCCCc1cccc(C(F)(F)F)c1)c1cccc2ccccc12 |  | 10.7 µM (active) | 11.2 µM (active) | 13.5 µM (active) | 13.5 µM (active) |  | 15.1 µM (active) |  | 10.7 µM (active) | 
10 | Cc1noc(NS(=O)(=O)c2ccc(N)cc2)c1C |  | inactive | inactive | inactive | inactive |  | inactive | inactive | inactive | inactive
11 | O=c1oc2c(O)c(O)cc3c(=O)oc4c(O)c(O)cc1c4c23 |  | 0.757 µM (active) | 1 µM (active) | 1.51 µM (active) |  |  | inactive | 0.849 µM (active) |  | inactive
12 | Cc1oc(=O)oc1CN1CCN(c2cc3c(cc2F)c(=O)c(C(=O)O)c2n3C(C)S2)CC1 (stereo not drawn) |  |  | 7.94 µM (active) |  |  | inactive |  | 6.01 µM (active) |  | 
13 | CN1CCCC(n2nc(Cc3ccc(Cl)cc3)c3ccccc3c2=O)CC1 (stereo not drawn) | inactive | inactive |  |  | inactive | inactive | inactive |  |  | inactive
14 | CN(Cc1cc(Br)cc(Br)c1N)C1CCCCC1 | inactive | inactive |  | inactive | inactive | inactive | inactive |  | inactive | inactive
15 | COc1nc(N)nc2c1ncn2[C@@H]1O[C@H](CO)[C@@H](O)[C@@H]1O | inactive | inactive | inactive |  | inactive | inactive | inactive | inactive |  | inactive
16 | CCOc1cc(N)c(Cl)cc1C(=O)NCC1CN(Cc2ccc(F)cc2)CCO1 (stereo not drawn) |  | 13.5 µM (active) | 3.98 µM (active) |  | 10.7 µM (active) |  |  | 6.75 µM (active) | 12 µM (active) | 13.5 µM (active)
17 | CNC(=O)c1cc(Oc2ccc(NC(=O)Nc3ccc(Cl)c(C(F)(F)F)c3)cc2)ccn1 |  |  |  | 9.53 µM (active) |  |  |  |  |  | 
18 | CCn1cc(C(=O)O)c(=O)c2cc(F)c(N3CCN(C)CC3)cc21 | inactive | inactive | 7.08 µM (active) | inactive |  | inactive | inactive |  |  | inactive
19 | COc1cc([C@@H]2c3cc4c(cc3[C@H](O)[C@H]3COC(=O)[C@H]23)OCO4)cc(OC)c1OC | 9.53 µM (active) | 4.26 µM (active) | 4.47 µM (active) | 15.1 µM (active) | 6.75 µM (active) |  | 13.5 µM (active) | 3.38 µM (active) |  | 
20 | N[C@@H](Cc1ccc(O)c(O)c1)C(=O)O | inactive | inactive |  | inactive | inactive | inactive | inactive |  | inactive | inactive
21 | OC(Cn1cncn1)(Cn1cncn1)c1ccc(F)cc1F | inactive |  | inactive | inactive | inactive | inactive | inactive | inactive | inactive | inactive
22 | CCn1cc(C(=O)O)c(=O)c2cc(F)c(N3CCNCC3)nc21 | inactive |  | inactive | inactive | inactive | inactive | inactive | inactive |  | inactive
23 | Oc1c(Cl)cc(Cl)c2cccnc12 |  |  |  |  |  | inactive |  |  |  | 10.7 µM (active)
24 | CCOC(=O)c1ccc(C#Cc2ccc3c(c2)C(C)(C)CCS3)nc1 |  | inactive |  | inactive |  | inactive | inactive |  |  | inactive
25 | CCCCCCNC(=O)n1cc(F)c(=O)[nH]c1=O |  |  | 7.08 µM (active) |  |  |  |  | 5.36 µM (active) | 12 µM (active) | 
26 | CC1=CC(=O)c2ccccc2C1=O | inactive | inactive |  | inactive | inactive | inactive | inactive | inactive | inactive | inactive
27 | CCn1cc(C(=O)O)c(=O)c2cc(F)c(N3CCNCC3)cc21 |  |  |  |  |  | inactive |  |  |  | inactive
28 | CCCCOc1ccc(CC(=O)NO)cc1 |  |  | 3.98 µM (active) |  | 4.55 µM (active) |  |  | 1.61 µM (active) | 3.22 µM (active) | 3.22 µM (active)
29 | CC(C)(C)C(=O)OCOP(=O)(COCCn1cnc2c(N)ncnc21)OCOC(=O)C(C)(C)C | inactive |  |  |  | inactive | inactive | inactive |  | inactive | inactive
30 | COc1c(N2CCNC(C)C2)c(F)cc2c(=O)c(C(=O)O)cn(C3CC3)c12 (stereo not drawn) | inactive |  |  |  | inactive | inactive | inactive | inactive |  | inactive

— PubChem BioAssay (NCATS)
